From PubChem BioAssay (NCATS) come the findings set out here.

Assay [1] is described as follows: Primary qHTS for inhibitors of SARS-S pseudo-typed particle cell entry (AID 1479145; further: nearly all actives have a fitted effect of over 45% in size; further: potency means the concentration at half of the fitted maximal effect). (In general: qHTS replaces the single test concentration by a dilution series.)
Assay [2] in a line: Primary qHTS for Huh7 cytotoxicity: counterscreen for inhibitors of MERS-S pseudotyped particle cell entry (AID 1479147).
Assay [3] is described as follows: Primary qHTS for inhibitors of MERS-S pseudo-typed particle cell entry (AID 1479149). Further: nearly all actives have a fitted effect of over 60% in size.
A short description of assay [4]: Primary qHTS for Vero E6 cytotoxicity: counterscreen for inhibitors of SARS-S pseudo-typed particle cell entry (AID 1479150).

Records with an inconclusive call do not appear. Values without a mark were called inactive. Calls of active or inactive are those of the source. The call rests on the fitted dose curve.
On the % scale 0 is the no-effect control and ±100 the full control effect.

For `O=C(O)Cc1sc(-c2ccccc2)nc1-c1ccc(Cl)cc1`, the Potency entry in assay [1], in assay [2], in assay [3] and in assay [4] was “inactive” in each case.
Consider `NC[C@H]1O[C@H](O[C@H]2[C@H](O[C@@H]3O[C@H](CO)[C@@H](O)[C@H]3O)C(O)[C@H](N)C[C@@H]2N)[C@H](N)[C@@H](O)[C@@H]1O` (stereo partly drawn), for which the outcome in assay [1], in assay [2] and in assay [3] was “inactive [at 11.4 µM]” throughout. Further, the activity change, negative = cytotoxicity in assay [4] was 0.563% [at 11.4 µM].
`O=C(Oc1ccccc1C(=O)O)c1ccccc1O`: the Potency result in assay [1], in assay [2], in assay [3] and in assay [4] was “inactive” throughout.
On to `CCOc1cc(OCC)c(C(=O)CCC(=O)O)cc1OCC`, for which the Potency entry in assay [1], in assay [2], in assay [3] and in assay [4] was “inactive” in each case.
As to `CCN(CC)CCNC(=O)c1cc(S(C)(=O)=O)ccc1OC`, the Potency result in assay [1], in assay [2], in assay [3] and in assay [4] was “inactive” throughout.
Regarding `CN(C)CCOC(=O)COc1ccc(Cl)cc1`, the Potency entry in assay [1], in assay [2], in assay [3] and in assay [4] was “inactive” in each case.
With `CC(C)=CCC1C(=O)N(c2ccccc2)N(c2ccccc2)C1=O`, the Potency result in assay [1], in assay [2], in assay [3] and in assay [4] was “inactive” each time.
As for `CCCCCCCCCCCCCCCCOP(=O)([O-])OCC[N+](C)(C)C`, in assay [1], the Potency was 14.1 µM (active). In addition, the Potency entry in assay [2], in assay [3] and in assay [4] was “inactive” throughout.
As to `CCCCCCCCCCCCOCCO`, the Potency entry in assay [1], in assay [2], in assay [3] and in assay [4] was “inactive” in each case.
On to `O=P(O)(O)C(O)(Cn1ccnc1)P(=O)(O)O`, for which the Potency entry in assay [1], in assay [2], in assay [3] and in assay [4] was “inactive” in each case.
For the compound `CN(C)CCN(Cc1ccsc1)c1ccccn1`, the Potency entry in assay [1], in assay [2], in assay [3] and in assay [4] was “inactive” in each case.
Turning to `CCCC(O)C(CC)CO` (stereo not drawn), the Potency entry in assay [1], in assay [2], in assay [3] and in assay [4] was “inactive” in each case.
Take `NS(=O)(=O)c1cc(C(=O)NN2C[C@H]3[C@H]4CCC(C4)[C@H]3C2)ccc1Cl`: the Potency result in assay [1], in assay [2], in assay [3] and in assay [4] was “inactive” in each case.
Take `CC1(C)O[C@@H]2C[C@H]3[C@@H]4CCC5=CC(=O)C=C[C@]5(C)[C@@H]4[C@@H](O)C[C@]3(C)[C@]2(C(=O)CO)O1`: the Potency entry in assay [1], in assay [2], in assay [3] and in assay [4] was “inactive” in each case.
Consider `Nc1ccc(S(N)(=O)=O)cc1`, for which the Potency result in assay [1], in assay [2], in assay [3] and in assay [4] was “inactive” throughout.
For `COc1ccnc(CS(=O)c2nc3ccc(OC(F)F)cc3[nH]2)c1OC` (stereo not drawn), the Potency result in assay [1], in assay [2], in assay [3] and in assay [4] was “inactive” each time.
With `CC(C)(C)C(=O)Oc1ccc(S(=O)(=O)Nc2ccccc2C(=O)NCC(=O)O)cc1`, the Potency entry in assay [1], in assay [2], in assay [3] and in assay [4] was “inactive” each time.
Take `Cc1ccc(C(=O)c2ccc(CC(=O)O)n2C)cc1`: the Potency result in assay [1], in assay [2], in assay [3] and in assay [4] was “inactive” each time.
Take `Cc1c[nH]c2ccccc12`: the Potency entry in assay [1], in assay [2], in assay [3] and in assay [4] was “inactive” in each case.
As to `Cc1c(I)c(=O)n(-c2ccccc2)n1C`, the Potency result in assay [1], in assay [2], in assay [3] and in assay [4] was “inactive” in each case.
`COc1ccc(C2CNC(=O)C2)cc1OC1CCCC1` (stereo not drawn): the Potency entry in assay [1], in assay [2], in assay [3] and in assay [4] was “inactive” in each case.
Turning to `Cc1ccc(Cl)c(Nc2ccccc2C(=O)O)c1Cl`, the Potency result in assay [1], in assay [2], in assay [3] and in assay [4] was “inactive” each time.
Take `CCOC(=O)NNc1ccc(N(CC)CC(C)O)nn1` (stereo not drawn): the Potency entry in assay [1], in assay [2], in assay [3] and in assay [4] was “inactive” each time.
Regarding `COc1ccc2cc1Oc1cc3c(cc1OC)CC[N+](C)(C)[C@H]3Cc1ccc(cc1)Oc1c(OC)c(OC)cc3c1[C@@H](C2)[N+](C)(C)CC3`, the Potency result in assay [1], in assay [2], in assay [3] and in assay [4] was “inactive” each time.
Regarding `NCC(=O)CCC(=O)O`, the Potency entry in assay [1], in assay [2], in assay [3] and in assay [4] was “inactive” in each case.
For `COCC(=O)Nc1c(I)c(C(=O)NCC(O)CO)c(I)c(C(=O)N(C)CC(O)CO)c1I` (stereo not drawn), the Potency entry in assay [1], in assay [2], in assay [3] and in assay [4] was “inactive” in each case.
Turning to `Cc1oc(=O)oc1COC(=O)[C@@H]1N2C(=O)[C@@H](NC(=O)[C@H](N)c3ccccc3)[C@H]2SC1(C)C`, the Potency result in assay [1], in assay [2], in assay [3] and in assay [4] was “inactive” in each case.
Take `O=C(O)c1cccnc1`: the Potency entry in assay [1], in assay [2], in assay [3] and in assay [4] was “inactive” throughout.
`S=c1nc[nH]c2nc[nH]c12`: the Potency result in assay [1], in assay [2], in assay [3] and in assay [4] was “inactive” each time.
As for `CC(=O)N(c1onc(C)c1C)S(=O)(=O)c1ccc(N)cc1`, the Potency entry in assay [1], in assay [2], in assay [3] and in assay [4] was “inactive” in each case.
For the compound `CC1CCc2c(N3CCC(O)CC3)c(F)cc3c(=O)c(C(=O)O)cn1c23` (stereo not drawn), the Potency entry in assay [1], in assay [2], in assay [3] and in assay [4] was “inactive” each time.
On to `CC(C)(Oc1ccc(Cl)cc1)C(=O)OCCCOC(=O)C(C)(C)Oc1ccc(Cl)cc1`, for which the Potency result in assay [1], in assay [2], in assay [3] and in assay [4] was “inactive” throughout.
As for `CCC[C@@]1(CCc2ccccc2)CC(O)=C([C@H](CC)c2cccc(NS(=O)(=O)c3ccc(C(F)(F)F)cn3)c2)C(=O)O1`, the Potency entry in assay [1], in assay [2], in assay [3] and in assay [4] was “inactive” in each case.
Turning to `NS(=O)(=O)c1ccc(Cl)c(S(N)(=O)=O)c1`, the Potency entry in assay [1], in assay [2], in assay [3] and in assay [4] was “inactive” each time.
`Nc1ccc(C(=O)Oc2ccccc2)c(O)c1`: the Potency result in assay [1], in assay [2], in assay [3] and in assay [4] was “inactive” in each case.
Take `Nc1ccc(S(=O)(=O)NC(=O)c2ccccc2)cc1`: the Potency entry in assay [1], in assay [2], in assay [3] and in assay [4] was “inactive” each time.
Turning to `C[C@H](CS)C(=O)N1CCC[C@H]1C(=O)O`, the Potency entry in assay [1], in assay [2], in assay [3] and in assay [4] was “inactive” each time.
